Reference: PubChem BioAssay AID1063 (University of Pittsburgh Molecular Library Screening Center, 2008)
Out of some 200,000 compounds screened, about 18,000 (9%) were called active. Only a selection was taken, and actives are over-represented in it overall. Values without a mark were called inactive. No stated cut-off is given here; in the data, active means inhibition above about 50%; inactive means the rest.

assay: Leishmania major promastigote growth inhibition, primary screen (AID 1063); settings: Leishmania major promastigotes, resazurin fluorescence viability; at 10 µM; active compounds read high;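 further: promastigotes grown with compound for 44 hours at 28 °C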

Row | SMILES | inhibition
1 | COc1cccc(CNC(=O)CCC2CCCN(C(=O)c3ccoc3C)C2)c1 (stereo not drawn) | -4.54%
2 | CC(CC(=O)Nc1ccccc1)n1ccnc1 (stereo not drawn) | -7.2%
3 | O=S(=O)(c1ccccc1)N(CC(O)CN1CCCCC1)c1ccccc1 (stereo not drawn) | 45%
4 | CCCCNc1nc2c(c(=O)n(C)c(=O)n2C)n1Cc1cccc(OC)c1 | 4.44%
5 | Cc1nc2ccccn2c1C(=O)NN=C1CCN(C)CC1 | 35.4%
6 | COc1ccccc1N1CCN(C(=O)c2cc3c(-c4ccc(Cl)cc4)nn(C)c3s2)CC1 | 60.4% (active)
7 | Cc1ccc2[nH]c(=O)c(CN(CCCN(C)C)C(=O)Nc3cccc(Cl)c3)cc2c1 | 93.2% (active)
8 | CC1(C)CN(c2ccc(-c3ccnc4ncnn34)cc2)C1=O | 8.31%
9 | CCOc1cccc(SCc2noc(C(=O)NC(C)C)c2C(=O)O)c1 | -11.1%
10 | Cc1ccc(S(=O)(=O)NC(C(=O)N2CCOCCOCCOCCOCC2)c2ccccc2)cc1 (stereo not drawn) | -7.01%
11 | CCOC(=O)c1ccc(NNC(C)=O)c([N+](=O)[O-])c1 | -5.16%
12 | CCc1[nH]nc(C(=O)N2CCCC(CNS(=O)(=O)c3cccs3)C2)c1C (stereo not drawn) | -4.31%
13 | O=c1[nH]c2cccnc2n(CCNc2ncc(C(F)(F)F)cc2Cl)c1=O | -4.9%
14 | Cc1ccc(NC(=O)CSc2nnc(CNC(=O)c3ccccc3F)o2)cc1 | -3.87%
15 | COc1ccc(F)cc1C(=O)C1CCCN(C(=O)CCc2ccccn2)C1 (stereo not drawn) | -6.74%
16 | O=C(Cc1cccs1)N1CCCC(c2nc(-c3ccc(S(=O)(=O)N4CCCC4)cc3)no2)C1 (stereo not drawn) | 95.1% (active)
17 | O=C1CS(=O)CN1c1ccc(Oc2ccccc2)cc1 (stereo not drawn) | -2.75%
18 | CS(=O)(=O)c1sc2nc(-c3ccccc3)cc(-c3ccccc3)c2c1N | 3.87%
19 | O=C(NCCN1CCN(Cc2ccccc2)CC1)c1cc2c(=O)[nH]c3ccccc3c2s1 | 101% (active)
20 | Cc1ccccc1NC(=O)c1ccccc1 | -0.75%
21 | CCC1=C/C(=C\c2ccc3c(c2)OCO3)C(=O)S1 | 78.2% (active)
22 | O=C(NC(=S)Nc1ccc(S(=O)(=O)N2CCOCC2)cc1)c1ccccc1[N+](=O)[O-] | 5.68%
23 | CN(c1ccccc1)S(=O)(=O)c1cccc(NC(=O)Cc2c(F)cccc2Cl)c1 | 98.4% (active)
24 | CCCOc1cc(C)c(S(=O)(=O)n2nnc3ccccc32)cc1C | -5.25%

Row | SMILES | inhibition
25 | CCCNC(=S)N1CCC(NC(=O)C23CC4CC(CC(C4)C2)C3)CC1 | -3.43%
26 | Cc1ccc(-c2csc3nnc(SCC(=O)NCc4ccco4)n23)cc1 | -1.56%
27 | O=C(CN1CCN(c2ccc(Cl)cc2)CC1)NCc1cccs1 | -4.73%
28 | CCOc1cnc(-c2c(-c3ccccc3Cl)noc2C)o1 | -0.43%
29 | CCC1CCCCN1CCCNC(=O)Cn1nc(-c2ccccc2)ccc1=O (stereo not drawn) | -4.42%
30 | CSc1ncccc1C(=O)NC1CCCCCC1 | -1.57%
31 | CC(OC(=O)CCc1nc(=O)c2ccccc2n1C)C(=O)NCc1ccc2c(c1)OCO2 (stereo not drawn) | -3.8%
32 | O=C(CCc1ccccc1)Nc1nn[nH]n1 | -3.55%
33 | O=C(Cc1ccccc1Cl)N1CCN(c2ccccn2)CC1 | -2.27%
34 | COCCCNC(=S)N(Cc1ccccc1)Cc1ccc(F)cc1 | 9.14%
35 | Cc1ccc(C)c(N(CC(=O)NCc2ccco2)C(=O)CCC(=O)Nc2ccccn2)c1 | 53.3% (active)
36 | COc1ccc(/C(N)=N/OC(=O)Cc2ccccc2)cc1 | -6.43%
37 | CNS(=O)(=O)c1ccc(N2CCCC2=O)c([N+](=O)[O-])c1 | -4.3%
38 | C=CCN(C(=O)c1cc(C)cc(C)c1)C1(C(=O)Nc2ccccc2)CCN(C(C)C)CC1 | 6.23%
39 | Cc1ccc2[nH]c3c(c2c1)CN(C(=O)CN1CCN(c2ccccc2)CC1)CC3 | 69.5% (active)
40 | COc1ccc(/C=C(/NC(=O)c2ccc(C)cc2)c2nc3ccccc3[nH]2)cc1OC | 16.1%
41 | CCOc1ccc(C(=O)NC2CCN(C(=O)Nc3ccccc3OC)CC2)cc1 | -1.82%
42 | O=[N+]([O-])c1ccccc1NCc1ccccc1Cl | 12.2%
43 | COc1cc(C(=S)N2CCOCC2)ccc1O | -5.63%
44 | CS(=O)(=O)N1CCC(C(=O)N2CCN(c3ccccc3)CC2)CC1 | -3.18%
45 | CCOc1ccc(CCN2C(=O)c3cccnc3C2=O)cc1OCC | -10.8%
46 | CCOc1ccc(C2c3[nH]c4ccccc4c3CCN2Cc2cn(CC)nc2C)cc1 (stereo not drawn) | 64.3% (active)
47 | CC(C)OCCCNc1ncnc2c1[nH]c1ccc(F)cc12 | 36.3%
48 | CC(C)C(=O)Nc1ccc(C(=O)NNC(=O)c2cccs2)cc1 | 66.2% (active)

Row | SMILES | inhibition
49 | CCN(CC)CC(=O)Nc1sc2c(c1C(=O)c1ccccc1C)CCC2 | 47.2%
50 | CS(=O)(=O)N(CC(O)Cn1c2ccccc2c2ccccc21)c1cccc2ccccc12 (stereo not drawn) | 100% (active)
51 | C=CCN(Cc1nc(-c2cc(OC)c3c(c2)OCO3)oc1C)C1CCS(=O)(=O)C1 (stereo not drawn) | 64.6% (active)
52 | COc1ccc(-c2cc(C(=O)NCCCn3ccnc3)no2)cc1 | 36.3%
53 | Cc1cc(C)nc(Nc2ncn[nH]2)n1 | -7.12%
54 | Cc1ccc(Cl)cc1-c1ccc(/C=N/n2cnnc2)o1 | 64.2% (active)
55 | O=C(NCCN1CCOCC1)Nc1cccc(Cl)c1 | -0.08%
56 | CCC(CC)NC(=O)CSc1nnc(-c2c[nH]c3ccccc23)o1 | 6.71%
57 | Cc1ccc(C(=O)O)cc1NC(=O)c1ccc(Cn2nc(C)c(Cl)c2C)o1 | -7.15%
58 | CCOC(=O)c1cccc(NC(=O)CN(c2ccc(C)cc2)S(=O)(=O)c2c(C)noc2C)c1 | 22.7%
59 | CC(=O)c1ccc(OCCN2CCOCC2)cc1 | -0.55%
60 | CC1=C(C)C(=O)OC(C(C)C2CCC3C4CC=C5CC(OC6OC(COC7OC(CO)C(O)C(O)C7O)C(O)C(O)C6O)CC(O)C5(C)C4CCC23C)C1 (stereo not drawn) | -11.1%
61 | N/C(=N\OC(=O)Cc1ccccc1[N+](=O)[O-])c1ccc(Br)cc1 | 10.7%
62 | COCCCNC(NC(=O)c1ccc(OC)cc1)C(Cl)(Cl)Cl (stereo not drawn) | -5.56%
63 | CN1CCN(c2ccc([N+](=O)[O-])c(Sc3nc4ccccc4[nH]3)c2)CC1 | 57% (active)
64 | COC(=O)c1cc(C(=O)CSc2nc(C)cc(C)n2)ccc1O | -2.37%
65 | O=C(c1cn(-c2ccccc2)nc1-c1cc2ccccc2oc1=O)N1CCOCC1 | -2.51%
66 | COc1cc(COCC(O)CN2CCN(Cc3ccc4c(c3)OCO4)CC2)cc(OC)c1OC (stereo not drawn) | 2.04%
67 | CCC(C)(C)NC(=O)CN(C(=O)CCC(=O)Nc1cc(C)ccn1)c1ccc2c(c1)OCCO2 | -0.92%
68 | O=C(CSc1ncn[nH]1)NCc1ccc2c(c1)OCO2 | -2.48%
69 | Cc1ncc([N+](=O)[O-])n1CCOC(=O)c1ccc(Br)cc1 | 13.8%
70 | O=C(CN1CCCCC1)N1c2ccccc2Sc2ccc(C(F)(F)F)cc21 | 92% (active)
71 | O=C(/C=C/c1ccco1)Nc1cccc(-c2nc3ccccc3[nH]2)c1 | 28.8%
72 | N#C/C(C(=O)N1CCOCC1)=C1/SC(Cc2ccc(F)cc2)C(=O)N1c1ccccc1 (stereo not drawn) | -0.55%

Row | SMILES | inhibition
73 | Cc1ccnc(NC(=O)c2ccc(Cl)c([N+](=O)[O-])c2)c1 | 28.8%
74 | O=C(NCCc1ccccc1)C1CCC(Cn2c(=O)c3ccccc3n(Cc3cccnc3)c2=O)CC1 (stereo not drawn) | 73.5% (active)
75 | C(=N\Nc1ccc2ccccc2n1)/c1ccc2c(c1)OCO2 | 52.1% (active)
76 | COc1cc(NS(=O)(=O)c2ccc(NC(=O)CN3C(=O)c4ccccc4C3=O)cc2)ncn1 | 4.83%
77 | O=Cc1cn(Cc2ccccc2)nc1-c1cccnc1 | -1.93%
78 | C=CCn1c(SCn2nnc3ccccc3c2=O)nnc1-c1ccc(Cl)cc1 | 1.86%
79 | CNC(=O)c1ccsc1NC(=O)c1ccc(S(=O)(=O)N2CCc3ccccc32)cc1 | 89.2% (active)
80 | COCCN(Cc1nc(-c2ccc(C(F)(F)F)cc2)no1)C(C)C | 0.28%
81 | Cc1ccc(C(=O)N2CCCC(c3ccccc3)=N2)cc1 | 16.1%
82 | CCN(CC(=O)NCc1cccs1)S(=O)(=O)c1ccc(NC(C)=O)cc1 | -3.41%
83 | CCCN(CC(=O)Nc1ccccc1C)C(=O)c1cc(=O)[nH]c2ccccc12 | 1.78%
84 | COc1ccccc1N(C)S(=O)(=O)c1ccc(Cl)c(C(=O)N2CCC(C(N)=O)CC2)c1 | -3.28%
85 | CCOn1c(=O)c(=O)n(O)c2ccccc21 | -2.81%
86 | CN1CCN(/N=C/c2ccc(-c3ccc([N+](=O)[O-])cc3)o2)CC1 | -3.39%
87 | CCCCNC(=O)c1ccc(-n2c(=S)[nH]c3ccccc3c2=O)cc1 | 2.08%
88 | Cc1cc(C)c2[nH]c(=O)c(C(c3nnnn3Cc3ccc4c(c3)OCO4)N3CCCC3)cc2c1 (stereo not drawn) | 27.4%
89 | CCOc1ccccc1N1CCN(C(=O)COc2ccc3c(C)cc(=O)oc3c2)CC1 | 43.7%
90 | COc1ccccc1N(C)S(=O)(=O)c1ccc(C(=O)N2CCC(C(N)=O)CC2)cc1 | 3.34%
91 | Cc1cccc(C)c1NC(=O)CSc1ccc([N+](=O)[O-])cn1 | -1.31%
92 | COc1ccc(-n2nc3c(c2NC(=O)c2ccc(N4C(=O)CCC4=O)cc2)CSC3)cc1 | -0.66%
93 | O=C(CSc1nnnn1-c1ccc(O)cc1)N1N=C(c2ccc3ccccc3c2)CC1c1ccccc1 (stereo not drawn) | 99.8% (active)
